Experimental findings from article PMC7862700, “An all-to-all approach to the identification of sequence-specific readers for epigenetic DNA modifications on cytosine” are described below.

Test in all cases: DAPPL (digital affinity profiling via proximity ligation, sequencing); 10 mM Tris-HCl pH 7.5, 50 mM NaCl, 1 mM DTT, 4% glycerol, room temperature, 30 min; GST-TFs on glutathione beads, 16-mer random dsDNA library, 0.1% formaldehyde crosslink after washing; high values mean tight binding
Assay [1] has as its target T1, FEV (Homo sapiens, UniProt Q99581 1-238).
T1 sequence: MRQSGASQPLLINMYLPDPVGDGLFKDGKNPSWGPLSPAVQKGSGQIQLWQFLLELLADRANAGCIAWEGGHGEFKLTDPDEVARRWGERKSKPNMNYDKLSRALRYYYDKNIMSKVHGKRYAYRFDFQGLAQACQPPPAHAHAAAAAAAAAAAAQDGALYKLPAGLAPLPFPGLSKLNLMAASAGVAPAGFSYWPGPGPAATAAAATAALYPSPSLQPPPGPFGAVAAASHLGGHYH
The following applies: protein: recombinant; tags: N-terminal GST; dsDNA, one strand shown. A digest of the protocol: (§1)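 After expression in yeast as GST fusions, human transcription factors were bound to glutathione beads, DNA-barcoded and mixed with a tag-only sample. The pools were incubated with 200 nmole of a 16-mer random double-stranded DNA library in Tris/NaCl/DTT/glycerol buffer (30 min, room temperature), washed and crosslinked with 0.1% formaldehyde. Proximity ligation with BsaI/T4 ligase ran for 1 h at 37 °C, before PCR amplification and sequencing on an Illumina NextSeq500. Binding signal is a hexamer's read frequency for a factor divided by its frequency for the tag-only sample.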

For assay [2], the target named is ETV5 (Homo sapiens, UniProt P41161 1-510). The following applies: protein: recombinant; tags: N-terminal GST; dsDNA, one strand shown. A digest of the protocol: as §1
ETV5, sequence (P41161 whole entry): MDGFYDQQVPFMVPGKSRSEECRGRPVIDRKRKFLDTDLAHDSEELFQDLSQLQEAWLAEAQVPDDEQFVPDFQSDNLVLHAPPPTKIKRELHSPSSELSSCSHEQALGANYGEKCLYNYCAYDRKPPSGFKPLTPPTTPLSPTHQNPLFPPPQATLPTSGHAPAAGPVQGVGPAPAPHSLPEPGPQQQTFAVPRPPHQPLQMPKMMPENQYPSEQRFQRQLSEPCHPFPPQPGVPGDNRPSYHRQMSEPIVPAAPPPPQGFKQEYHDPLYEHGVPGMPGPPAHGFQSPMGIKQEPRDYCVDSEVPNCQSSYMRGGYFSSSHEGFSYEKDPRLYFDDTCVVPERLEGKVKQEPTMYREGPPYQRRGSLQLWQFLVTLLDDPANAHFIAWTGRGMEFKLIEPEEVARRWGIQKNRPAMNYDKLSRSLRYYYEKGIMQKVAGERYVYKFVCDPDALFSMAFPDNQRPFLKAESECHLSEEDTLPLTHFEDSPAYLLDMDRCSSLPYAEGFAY
The target of assay [3] is HSF1 (Homo sapiens, UniProt Q00613 1-529). The following applies: protein: recombinant; tags: N-terminal GST; chain copies: 3; dsDNA, one strand shown. An outline of the steps: as §1
HSF1, sequence (Q00613 whole entry): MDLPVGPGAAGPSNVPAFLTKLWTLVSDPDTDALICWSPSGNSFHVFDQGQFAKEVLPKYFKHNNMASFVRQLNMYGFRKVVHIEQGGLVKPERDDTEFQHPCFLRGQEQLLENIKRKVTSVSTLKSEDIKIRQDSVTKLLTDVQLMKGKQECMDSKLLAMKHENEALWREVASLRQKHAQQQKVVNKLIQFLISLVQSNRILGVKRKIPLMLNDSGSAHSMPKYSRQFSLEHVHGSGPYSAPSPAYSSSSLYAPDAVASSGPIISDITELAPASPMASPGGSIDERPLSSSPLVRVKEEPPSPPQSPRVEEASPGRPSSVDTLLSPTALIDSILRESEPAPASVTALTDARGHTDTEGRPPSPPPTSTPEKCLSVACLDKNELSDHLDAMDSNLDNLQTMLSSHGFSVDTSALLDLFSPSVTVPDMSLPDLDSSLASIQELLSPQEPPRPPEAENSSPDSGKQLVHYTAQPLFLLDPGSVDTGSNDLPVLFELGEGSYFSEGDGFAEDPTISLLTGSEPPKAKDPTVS
Assay [4] has as its target T2, SPIC (Homo sapiens, UniProt Q8N5J4 1-248).
T2 sequence: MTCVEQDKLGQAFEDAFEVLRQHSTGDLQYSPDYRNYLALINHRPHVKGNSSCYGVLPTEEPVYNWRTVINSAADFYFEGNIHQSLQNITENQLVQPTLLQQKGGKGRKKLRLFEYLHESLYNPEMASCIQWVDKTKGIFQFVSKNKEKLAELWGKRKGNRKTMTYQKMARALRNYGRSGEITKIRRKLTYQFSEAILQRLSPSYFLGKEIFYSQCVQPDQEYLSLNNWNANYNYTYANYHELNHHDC
The following applies: protein: recombinant; tags: N-terminal GST; dsDNA, one strand shown. An outline of the steps:
as §1

In assay [5] the target is ELF4 (Homo sapiens, UniProt Q99607 1-663). Particulars: protein: recombinant; tags: N-terminal GST; dsDNA, one strand shown. A digest of the protocol:
as §1

Assay [6] has as its target T3, ELK4 (Homo sapiens, UniProt P28324-2 1-405).
T3 sequence: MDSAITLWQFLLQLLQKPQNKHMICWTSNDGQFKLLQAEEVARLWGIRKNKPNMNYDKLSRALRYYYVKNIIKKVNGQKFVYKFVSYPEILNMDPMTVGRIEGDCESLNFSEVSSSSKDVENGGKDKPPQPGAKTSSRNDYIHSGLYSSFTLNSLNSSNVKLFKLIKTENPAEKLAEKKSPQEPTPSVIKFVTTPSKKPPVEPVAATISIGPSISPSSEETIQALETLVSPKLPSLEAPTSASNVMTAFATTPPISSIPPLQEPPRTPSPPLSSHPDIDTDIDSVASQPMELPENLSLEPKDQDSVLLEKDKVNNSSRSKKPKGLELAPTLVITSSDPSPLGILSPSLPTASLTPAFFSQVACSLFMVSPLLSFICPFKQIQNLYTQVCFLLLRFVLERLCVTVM
Particulars: protein: recombinant; tags: N-terminal GST; dsDNA, one strand shown. An outline of the steps: as §1

In assay [7] the target is T4, ETV2 (Homo sapiens, UniProt O00321 1-342).
T4 sequence: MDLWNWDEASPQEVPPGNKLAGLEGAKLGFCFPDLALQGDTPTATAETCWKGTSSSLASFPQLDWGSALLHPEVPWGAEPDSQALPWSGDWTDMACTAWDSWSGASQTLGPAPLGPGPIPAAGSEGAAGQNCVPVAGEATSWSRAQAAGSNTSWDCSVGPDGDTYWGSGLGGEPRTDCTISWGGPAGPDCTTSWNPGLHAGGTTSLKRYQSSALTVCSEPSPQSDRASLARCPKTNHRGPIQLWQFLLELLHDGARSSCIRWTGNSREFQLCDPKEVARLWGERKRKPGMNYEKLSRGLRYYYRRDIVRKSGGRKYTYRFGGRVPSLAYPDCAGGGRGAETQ
The following applies: protein: recombinant; tags: N-terminal GST; dsDNA, one strand shown. An outline of the steps:
as §1

In assay [8] the target is T5, ELF3 (Homo sapiens, UniProt P78545 1-371).
T5 sequence: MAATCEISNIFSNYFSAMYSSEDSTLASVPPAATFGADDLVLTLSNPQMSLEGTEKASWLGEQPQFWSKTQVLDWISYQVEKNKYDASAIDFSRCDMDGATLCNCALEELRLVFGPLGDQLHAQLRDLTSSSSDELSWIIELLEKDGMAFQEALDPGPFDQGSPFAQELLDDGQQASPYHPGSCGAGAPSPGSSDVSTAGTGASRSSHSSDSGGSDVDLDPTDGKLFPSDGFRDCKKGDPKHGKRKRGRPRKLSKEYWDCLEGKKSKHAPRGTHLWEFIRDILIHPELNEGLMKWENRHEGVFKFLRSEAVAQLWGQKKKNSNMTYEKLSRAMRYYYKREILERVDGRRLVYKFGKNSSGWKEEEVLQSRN
The following applies: protein: recombinant; tags: N-terminal GST; dsDNA, one strand shown. An outline of the steps: as §1

Assay [9] concerns the target CRX (Homo sapiens, UniProt O43186 1-299). The following applies: protein: recombinant; tags: N-terminal GST; dsDNA, one strand shown. A digest of the protocol: as §1
Assay [10] deals with ETV1 (Homo sapiens, UniProt P50549 1-477). The following applies: protein: recombinant; tags: N-terminal GST; dsDNA, one strand shown. A digest of the protocol:
as §1

Assay [11] has as its target T6, ERF (Homo sapiens, UniProt P50548 1-548).
T6 sequence: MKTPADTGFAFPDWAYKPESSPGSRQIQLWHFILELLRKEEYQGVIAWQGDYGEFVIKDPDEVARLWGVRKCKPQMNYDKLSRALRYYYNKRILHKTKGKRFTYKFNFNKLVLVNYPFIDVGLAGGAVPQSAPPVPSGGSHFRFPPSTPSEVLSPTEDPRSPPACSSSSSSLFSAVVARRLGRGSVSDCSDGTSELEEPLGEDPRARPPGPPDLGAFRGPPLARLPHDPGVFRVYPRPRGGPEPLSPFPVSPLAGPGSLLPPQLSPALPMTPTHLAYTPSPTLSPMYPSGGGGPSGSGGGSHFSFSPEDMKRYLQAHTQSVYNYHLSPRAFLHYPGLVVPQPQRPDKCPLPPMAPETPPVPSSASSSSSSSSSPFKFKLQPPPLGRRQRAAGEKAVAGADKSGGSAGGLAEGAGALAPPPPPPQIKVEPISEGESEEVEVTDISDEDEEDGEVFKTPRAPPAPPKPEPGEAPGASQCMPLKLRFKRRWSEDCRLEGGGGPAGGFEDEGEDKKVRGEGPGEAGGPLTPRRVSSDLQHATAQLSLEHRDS
The following applies: protein: recombinant; tags: N-terminal GST; dsDNA, one strand shown. A digest of the protocol:
as §1

The target in assay [12] is T7, ETV3L (Homo sapiens, UniProt Q6ZN32 1-361).
T7 sequence: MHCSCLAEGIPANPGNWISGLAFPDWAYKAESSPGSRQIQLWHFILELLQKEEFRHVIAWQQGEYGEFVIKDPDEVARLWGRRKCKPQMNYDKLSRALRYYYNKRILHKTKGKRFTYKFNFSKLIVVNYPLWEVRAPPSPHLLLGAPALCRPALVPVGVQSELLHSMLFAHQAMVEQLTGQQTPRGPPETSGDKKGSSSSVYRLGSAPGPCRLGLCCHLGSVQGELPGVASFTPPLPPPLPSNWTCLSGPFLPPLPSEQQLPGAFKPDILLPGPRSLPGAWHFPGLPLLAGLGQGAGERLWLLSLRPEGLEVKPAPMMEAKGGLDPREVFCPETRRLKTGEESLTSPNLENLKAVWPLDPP
Particulars: protein: recombinant; tags: N-terminal GST; dsDNA, one strand shown. An outline of the steps:
as §1

Assay [13] concerns the target T8, ETS2 (Homo sapiens, UniProt P15036 1-469).
T8 sequence: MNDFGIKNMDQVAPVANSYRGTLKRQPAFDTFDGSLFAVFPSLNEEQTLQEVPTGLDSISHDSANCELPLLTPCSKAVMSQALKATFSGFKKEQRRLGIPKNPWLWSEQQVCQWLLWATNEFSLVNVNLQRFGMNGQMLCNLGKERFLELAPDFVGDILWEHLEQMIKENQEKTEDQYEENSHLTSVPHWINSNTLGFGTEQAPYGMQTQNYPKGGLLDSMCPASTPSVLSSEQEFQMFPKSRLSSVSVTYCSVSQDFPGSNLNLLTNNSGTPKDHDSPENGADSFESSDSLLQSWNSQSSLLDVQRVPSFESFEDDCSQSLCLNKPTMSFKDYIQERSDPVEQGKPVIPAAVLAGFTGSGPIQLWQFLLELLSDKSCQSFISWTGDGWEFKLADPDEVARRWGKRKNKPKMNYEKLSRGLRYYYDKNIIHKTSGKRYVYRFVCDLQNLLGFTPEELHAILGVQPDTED
Particulars: protein: recombinant; tags: N-terminal GST; dsDNA, one strand shown. A digest of the protocol: as §1

The target in assay [14] is T9, SPDEF (Homo sapiens, UniProt O95238 1-335).
T9 sequence: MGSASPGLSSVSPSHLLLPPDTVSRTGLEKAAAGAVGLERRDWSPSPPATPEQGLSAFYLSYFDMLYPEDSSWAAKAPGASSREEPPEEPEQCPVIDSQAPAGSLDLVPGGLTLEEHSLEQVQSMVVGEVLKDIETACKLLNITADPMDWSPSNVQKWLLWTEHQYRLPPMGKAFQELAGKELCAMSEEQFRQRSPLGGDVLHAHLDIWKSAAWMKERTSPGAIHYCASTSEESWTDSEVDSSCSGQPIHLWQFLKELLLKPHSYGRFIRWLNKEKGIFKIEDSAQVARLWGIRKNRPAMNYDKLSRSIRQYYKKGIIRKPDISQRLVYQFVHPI
Particulars: protein: recombinant; tags: N-terminal GST; dsDNA, one strand shown. A digest of the protocol: as §1

Assay [15] has as its target T10, ETV7 (Homo sapiens, UniProt Q9Y603 1-341).
T10 sequence: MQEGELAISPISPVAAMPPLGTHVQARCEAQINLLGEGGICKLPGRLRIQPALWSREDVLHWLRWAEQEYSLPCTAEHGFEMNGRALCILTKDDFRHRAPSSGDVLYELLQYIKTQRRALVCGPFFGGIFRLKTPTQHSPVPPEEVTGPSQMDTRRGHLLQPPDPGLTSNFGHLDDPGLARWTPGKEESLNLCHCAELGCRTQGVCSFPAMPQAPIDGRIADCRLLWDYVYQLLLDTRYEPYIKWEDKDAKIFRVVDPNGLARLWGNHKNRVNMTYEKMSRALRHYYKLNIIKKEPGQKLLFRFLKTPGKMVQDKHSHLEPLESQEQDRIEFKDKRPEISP
Particulars: protein: recombinant; tags: N-terminal GST; dsDNA, one strand shown. An outline of the steps:
as §1

For assay [16], the target named is T11, ELF5 (Homo sapiens, UniProt Q9UKW6-2 1-255).
T11 sequence: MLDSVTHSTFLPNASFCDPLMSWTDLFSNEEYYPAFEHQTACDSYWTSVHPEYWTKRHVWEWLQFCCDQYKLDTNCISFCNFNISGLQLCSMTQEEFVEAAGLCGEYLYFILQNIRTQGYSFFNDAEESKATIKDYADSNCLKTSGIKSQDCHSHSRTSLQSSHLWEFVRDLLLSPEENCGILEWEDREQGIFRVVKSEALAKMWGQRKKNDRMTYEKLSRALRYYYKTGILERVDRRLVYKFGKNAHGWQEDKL
Particulars: protein: recombinant; tags: N-terminal GST; dsDNA, one strand shown. An outline of the steps:
as §1

In assay [17] the target is T12, ETV3 (Homo sapiens, UniProt P41162-2 1-143).
T12 sequence: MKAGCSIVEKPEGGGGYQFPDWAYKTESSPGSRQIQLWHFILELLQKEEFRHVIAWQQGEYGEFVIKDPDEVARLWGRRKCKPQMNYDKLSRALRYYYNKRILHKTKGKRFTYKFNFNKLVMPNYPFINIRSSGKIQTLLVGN
Particulars: protein: recombinant; tags: N-terminal GST; dsDNA, one strand shown. A digest of the protocol: as §1

In assay [18] the target is ETV6 (Homo sapiens, UniProt P41212 1-452). The following applies: protein: recombinant; tags: N-terminal GST; dsDNA, one strand shown. An outline of the steps:
as §1

ETV6, sequence (P41212 whole entry): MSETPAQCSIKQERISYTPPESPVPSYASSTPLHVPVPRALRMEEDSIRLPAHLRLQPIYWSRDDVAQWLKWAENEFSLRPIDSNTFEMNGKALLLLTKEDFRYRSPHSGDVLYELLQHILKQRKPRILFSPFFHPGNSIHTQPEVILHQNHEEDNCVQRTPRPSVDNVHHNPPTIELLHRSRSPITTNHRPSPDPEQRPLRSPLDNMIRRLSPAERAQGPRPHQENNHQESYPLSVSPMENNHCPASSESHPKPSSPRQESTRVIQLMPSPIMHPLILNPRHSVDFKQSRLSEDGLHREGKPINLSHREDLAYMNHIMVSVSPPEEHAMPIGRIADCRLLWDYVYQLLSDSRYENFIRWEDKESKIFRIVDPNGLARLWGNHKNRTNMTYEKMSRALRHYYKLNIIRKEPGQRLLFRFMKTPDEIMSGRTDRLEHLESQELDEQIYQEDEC
CRX, sequence (O43186 whole entry): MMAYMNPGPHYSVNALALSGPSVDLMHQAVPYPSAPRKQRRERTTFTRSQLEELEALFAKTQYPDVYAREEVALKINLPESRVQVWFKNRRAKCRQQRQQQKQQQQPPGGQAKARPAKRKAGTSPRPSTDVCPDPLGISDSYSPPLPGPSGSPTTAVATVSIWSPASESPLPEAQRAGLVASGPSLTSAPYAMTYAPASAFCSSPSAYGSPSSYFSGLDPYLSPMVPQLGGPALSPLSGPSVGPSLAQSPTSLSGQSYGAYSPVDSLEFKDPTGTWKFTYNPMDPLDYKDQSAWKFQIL
ELF4, sequence (Q99607 whole entry): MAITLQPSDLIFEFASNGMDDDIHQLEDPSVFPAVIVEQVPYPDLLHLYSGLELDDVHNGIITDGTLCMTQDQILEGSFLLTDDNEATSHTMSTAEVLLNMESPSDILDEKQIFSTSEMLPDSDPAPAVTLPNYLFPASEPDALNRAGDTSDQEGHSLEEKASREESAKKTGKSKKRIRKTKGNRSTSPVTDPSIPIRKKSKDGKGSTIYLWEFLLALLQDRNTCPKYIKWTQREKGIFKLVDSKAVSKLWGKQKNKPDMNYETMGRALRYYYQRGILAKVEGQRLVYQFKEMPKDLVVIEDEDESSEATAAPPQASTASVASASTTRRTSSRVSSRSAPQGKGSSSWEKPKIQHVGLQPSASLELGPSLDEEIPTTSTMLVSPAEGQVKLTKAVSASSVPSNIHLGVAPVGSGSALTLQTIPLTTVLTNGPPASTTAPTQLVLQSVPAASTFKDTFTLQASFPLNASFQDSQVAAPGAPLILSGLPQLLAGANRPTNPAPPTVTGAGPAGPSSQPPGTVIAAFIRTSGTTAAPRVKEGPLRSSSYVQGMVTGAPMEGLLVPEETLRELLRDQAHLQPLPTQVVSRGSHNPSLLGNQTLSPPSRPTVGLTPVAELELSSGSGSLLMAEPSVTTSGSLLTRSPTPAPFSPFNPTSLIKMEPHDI
ETV1, sequence (P50549 whole entry): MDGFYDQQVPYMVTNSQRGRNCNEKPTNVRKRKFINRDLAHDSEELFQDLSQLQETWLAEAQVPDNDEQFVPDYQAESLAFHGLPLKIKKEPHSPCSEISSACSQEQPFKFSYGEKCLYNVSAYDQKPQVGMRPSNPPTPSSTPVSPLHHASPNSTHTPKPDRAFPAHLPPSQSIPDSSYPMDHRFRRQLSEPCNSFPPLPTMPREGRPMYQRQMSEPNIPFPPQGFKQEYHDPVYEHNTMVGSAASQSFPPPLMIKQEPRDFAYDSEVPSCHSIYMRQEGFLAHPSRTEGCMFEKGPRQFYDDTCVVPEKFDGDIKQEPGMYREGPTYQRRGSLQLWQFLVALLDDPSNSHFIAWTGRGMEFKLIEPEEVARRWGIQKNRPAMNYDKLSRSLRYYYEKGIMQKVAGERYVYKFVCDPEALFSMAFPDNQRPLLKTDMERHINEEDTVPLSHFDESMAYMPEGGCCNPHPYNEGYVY

With TTGATG, the binding signal is 1.52 fold enrichment (6-mer frequency, TF over GST control) in assay [1]; 1.73 fold enrichment (6-mer frequency, TF over GST control) in assay [2]; 1.43 fold enrichment (6-mer frequency, TF over GST control) in [3]; 1.59 fold enrichment (6-mer frequency, TF over GST control) in assay [4]; 1.63 fold enrichment (6-mer frequency, TF over GST control) in assay [5]; 1.52 fold enrichment (6-mer frequency, TF over GST control) in [6]. Also, the binding signal in [7] is 1.53 fold enrichment (6-mer frequency, TF over GST control); in assay [8], 1.81 fold enrichment (6-mer frequency, TF over GST control); in [9], 1.5 fold enrichment (6-mer frequency, TF over GST control); in assay [10], 1.67 fold enrichment (6-mer frequency, TF over GST control); in assay [11], 1.66 fold enrichment (6-mer frequency, TF over GST control); in [12] it was 1.59 fold enrichment (6-mer frequency, TF over GST control). Moreover, the binding signal in assay [13] is 1.58 fold enrichment (6-mer frequency, TF over GST control); in [14], 1.51 fold enrichment (6-mer frequency, TF over GST control); in assay [15], 1.45 fold enrichment (6-mer frequency, TF over GST control); in assay [16], 1.6 fold enrichment (6-mer frequency, TF over GST control); in assay [17], 1.43 fold enrichment (6-mer frequency, TF over GST control); in [18], 1.57 fold enrichment (6-mer frequency, TF over GST control).
